Assay results published in PubChem BioAssay (NCATS).
Inconclusive results are not listed. Where a call stands in place of a potency, no number is given. Activity calls are given as the source filed them. The call rests on the fitted dose curve; in most records, active means well fitted curve in the direction sought with a large enough effect; inconclusive means small, poorly fitted or top-dose-only effect, or another doubt; inactive means no such curve, though single readings can be large; an effect the other way counts as inactive or inconclusive.

Legend:
[1] = P-glycoprotein substrates identified in KB-3-1 adenocarcinoma cell line, qHTS therapeutic library screen (AID 1346986); conditions: KB-3-1 parental cells viability, CellTiter-Glo, 72 h; series mostly up to 44.5 µM; further: nearly all actives have a fitted effect of over 60% in size
Summary of the method: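 72 h cell-killing screen, 500 cells/well, CellTiter-Glo luminescence. Paired lines KB-3-1/KB-8-5-11; P-gp dependence checked by tariquidar co-treatment and HEK-293 MDR-19 versus empty-vector cells.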

[2] = P-glycoprotein substrates identified in KB-8-5-11 adenocarcinoma cell line, qHTS therapeutic library screen (AID 1346987); conditions: KB-8-5-11 (P-gp overexpressing) viability, CellTiter-Glo, 72 h; series mostly up to 44.5 µM; further: nearly all actives have a fitted effect of over 65% in size
Summary of the method: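 Compounds are pinned in dose-response onto KB-8-5-11 cells (500 cells/well, colchicine-free medium) and left 72 h at 37 degree C. CellTiter-Glo luminescence then yields AC50 values.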

| Structure (SMILES) | outcome [1] | outcome [2] | Potency [1] | Potency [2] |
| --- | --- | --- | --- | --- |
| CC1OC(O[C@H]2CC[C@@]3(C)C(CC[C@]4(C)C3CC=C3C5CC(C)(C)CC[C@]5(C(=O)OC5OC(CO)C(OC6OC(COC7OCC(O)C(O)C7O)C(O)C(O)C6O)C(O)C5O)CC[C@]34C)C2(C)C)C(O)C(O)C1OC1OCC(OC2OCC(O)C(O)C2O)C(O)C1O (stereo partly specified) | inactive [at 9.29 µM] | inactive [at 9.29 µM] |  |  |
| CC(C)=CCC(O)/C(C)=C/CO[C@@H]1O[C@H](CO)[C@@H](O)[C@H](O)[C@H]1O (stereo partly specified) |  |  | inactive | inactive |
| COc1c2c(c(CO)c3c1C(=O)OC3)OC1(C)CCC3(O)C(C)(C)OC(=O)CCC3(C)C1C2 (stereo unspecified) |  |  | inactive | inactive |
| CC1CC[C@]2(C(=O)O)CC[C@]3(C(=O)O)C(=CCC4[C@@]5(C)CC[C@H](OC6OC(C)C(O)C(OC7OC(CO)C(O)C(O)C7O)C6O)C(C)(C)C5CC[C@]43C)C2C1C (stereo partly specified) |  |  | inactive | inactive |
| CC(C)c1ccc(CO)cc1O[C@@H]1O[C@H](CO)[C@@H](O)[C@H](O)[C@H]1O |  |  | inactive | inactive |
| CC1CCN(C(=O)CC#N)CC1N(C)c1ncnc2[nH]ccc12 (stereo unspecified) |  |  | inactive | inactive |
| C=C1C(=O)OC2CC(C)=C(C(C)CCCO)C(O)C12 (stereo unspecified) |  |  | inactive | inactive |
| CC(=O)N[C@@H](CCCCN)C(=O)N(C)[C@@H](CC(C)C)C(=O)N[C@H](C(=O)N(C)[C@@H](Cc1ccccc1)C(=O)N[C@H](Cc1ccccc1)C(N)=O)C(C)C | inactive [at 5.11 µM] | inactive [at 5.11 µM] |  |  |
